Measurements: the supplement of paper PMC4022240
± gives the standard deviation.

Experiments:
Assay in all cases: peptide microarray binding signal (635 nm), min-max normalized on array (fraction of array maximum); higher = stronger binding
[1] = molecular target: T1, HaloTag-ATRX ADD domain (163-292)
T1 chain: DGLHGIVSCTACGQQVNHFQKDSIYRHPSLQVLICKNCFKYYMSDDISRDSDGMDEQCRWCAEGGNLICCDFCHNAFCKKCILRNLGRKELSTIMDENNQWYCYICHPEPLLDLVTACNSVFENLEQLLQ
Summary of the method: (§1)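 Arrays carried histone 13-mer peptide–cellulose conjugates printed in triplicate on nitrocellulose alongside a Cy3 tracer. After overnight blocking at 4°C, they were incubated for 1 h at 4°C with biotin-labelled HaloTag reader fusions (10 nM to 1 μM) plus streptavidin-Alexa Fluor 647, or with rabbit histone antibodies (1:10,000 to 1:2,000) plus anti-rabbit Alexa 647. Scanning on an Axon GenePix 4000B used 635 nm for signal and 532 nm for misprints. The binding signal reported is each triplicate's mean spot intensity after per-library min-max scaling.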

[2] = molecular target: HaloTag-ING2 PHD (mouse Ing2 200-280)
Summary of the method: as §1

[3] = molecular target: anti-H3K4me3 antibody ab8580
Summary of the method: as §1

[4] = molecular target: anti-H3K9me3 antibody ab8898
Summary of the method: as §1

[5] = peptide region: H3 112-124, peptide modifications: H3R116me2s, binder concentration: 1:2,000 dilution
[6] = peptide region: H3 112-124, peptide modifications: H3R116me2s, binder concentration: 1:10,000 dilution
[7] = peptide region: H4 1-13, binder concentration: 1:2,000 dilution
[8] = peptide region: H4 1-13, binder concentration: 1:10,000 dilution
[9] = peptide region: H3 112-124, peptide modifications: H3K122me2, binder concentration: 1:2,000 dilution
[10] = peptide region: H3 112-124, peptide modifications: H3K122me2, binder concentration: 1:10,000 dilution
[11] = peptide region: H4 1-13, peptide modifications: H4R3me2a, binder concentration: 1:2,000 dilution
[12] = peptide region: H4 1-13, peptide modifications: H4R3me2a, binder concentration: 1:10,000 dilution
[13] = peptide region: H3 112-124, peptide modifications: H3K122ac, binder concentration: 1:2,000 dilution
[14] = peptide region: H3 112-124, peptide modifications: H3K122ac, binder concentration: 1:10,000 dilution
[15] = peptide region: H3 112-124, peptide modifications: H3R116cit, binder concentration: 1:2,000 dilution
[16] = peptide region: H3 112-124, peptide modifications: H3R116cit, binder concentration: 1:10,000 dilution
[17] = peptide region: H4 1-13, peptide modifications: H4K5ac, binder concentration: 1:2,000 dilution
[18] = peptide region: H4 1-13, peptide modifications: H4K5ac, binder concentration: 1:10,000 dilution
[19] = peptide region: H4 1-13, peptide modifications: H4R3me1, binder concentration: 1:2,000 dilution
[20] = peptide region: H4 1-13, peptide modifications: H4R3me1, binder concentration: 1:10,000 dilution
[21] = peptide region: H4 1-13, peptide modifications: H4S1ph H4K5ac, binder concentration: 1:2,000 dilution
[22] = peptide region: H4 1-13, peptide modifications: H4S1ph H4K5ac, binder concentration: 1:10,000 dilution
[23] = peptide region: H3 112-124, peptide modifications: H3R116me2a, binder concentration: 1:2,000 dilution
[24] = peptide region: H3 112-124, peptide modifications: H3R116me2a, binder concentration: 1:10,000 dilution

B1: H3 112-124 I H A K Rme2s V T I M P K D I (peptide)
chain: IHAKRVTIMPKDI
- peptide microarray binding signal ([1]; peptide region: H3 112-124, peptide modifications: H3R116me2s, binder concentration: 50 nM): 0.00574 ± 0.00016
- peptide microarray binding signal ([1]; peptide region: H3 112-124, peptide modifications: H3R116me2s, binder concentration: 500 nM): 0.0129 ± 0.00072
- peptide microarray binding signal ([2]; peptide region: H3 112-124, peptide modifications: H3R116me2s, binder concentration: 10 nM): 0.00645 ± 0.00026
- peptide microarray binding signal ([2]; peptide region: H3 112-124, peptide modifications: H3R116me2s, binder concentration: 100 nM): 0.014 ± 0.00075
- peptide microarray binding signal [3, 5]: 0.00215 ± 0.00015
- peptide microarray binding signal [3, 6]: 0.00285 ± 0.00021
- peptide microarray binding signal [4, 5]: 0.00341 ± 0.00018
- peptide microarray binding signal [4, 6]: 0.002306 ± 2.1e-05

B2: H4 1-13 S G R G K G G K G L G K G (peptide)
chain: SGRGKGGKGLGKG
- peptide microarray binding signal ([1]; peptide region: H4 1-13, binder concentration: 50 nM): 0.00834 ± 0.00028
- peptide microarray binding signal ([1]; peptide region: H4 1-13, binder concentration: 500 nM): 0.018 ± 0.0011
- peptide microarray binding signal ([2]; peptide region: H4 1-13, binder concentration: 10 nM): 0.0037 ± 0.00019
- peptide microarray binding signal ([2]; peptide region: H4 1-13, binder concentration: 100 nM): 0.00928 ± 0.00099
- peptide microarray binding signal [3, 7]: 0.000189 ± 2e-06
- peptide microarray binding signal [3, 8]: 0.00417 ± 0.00056
- peptide microarray binding signal [4, 7]: 0.00211 ± 0.00074
- peptide microarray binding signal [4, 8]: 0.00306 ± 0.00014

B3: H3 112-124 I H A K R V T I M P Kme2 D I (peptide)
chain: IHAKRVTIMPKDI
- peptide microarray binding signal ([1]; peptide region: H3 112-124, peptide modifications: H3K122me2, binder concentration: 50 nM): 0.0047 ± 8.8e-05
- peptide microarray binding signal ([1]; peptide region: H3 112-124, peptide modifications: H3K122me2, binder concentration: 500 nM): 0.0148 ± 0.00039
- peptide microarray binding signal ([2]; peptide region: H3 112-124, peptide modifications: H3K122me2, binder concentration: 10 nM): 0.00567 ± 0.00021
- peptide microarray binding signal ([2]; peptide region: H3 112-124, peptide modifications: H3K122me2, binder concentration: 100 nM): 0.0168 ± 0.0034
- peptide microarray binding signal [3, 9]: 0.000906 ± 6e-05
- peptide microarray binding signal [3, 10]: 0.000799 ± 8.3e-06
- peptide microarray binding signal [4, 9]: 0.00287 ± 0.00058
- peptide microarray binding signal [4, 10]: 0.00121 ± 2.4e-05

B4: H4 1-13 S G Rme2a G K G G K G L G K G (peptide)
chain: SGRGKGGKGLGKG
- peptide microarray binding signal ([1]; peptide region: H4 1-13, peptide modifications: H4R3me2a, binder concentration: 50 nM): 0.0021 ± 9.6e-06
- peptide microarray binding signal ([1]; peptide region: H4 1-13, peptide modifications: H4R3me2a, binder concentration: 500 nM): 0.00305 ± 6.3e-05
- peptide microarray binding signal ([2]; peptide region: H4 1-13, peptide modifications: H4R3me2a, binder concentration: 10 nM): 0.00269 ± 4e-05
- peptide microarray binding signal ([2]; peptide region: H4 1-13, peptide modifications: H4R3me2a, binder concentration: 100 nM): 0.00404 ± 9.1e-05
- peptide microarray binding signal [3, 11]: 0.000227 ± 4.2e-06
- peptide microarray binding signal [3, 12]: 0.000856 ± 2.3e-05
- peptide microarray binding signal [4, 11]: 1.51e-05 ± 1.7e-07
- peptide microarray binding signal [4, 12]: 0.000577 ± 1.2e-05

B5: H3 112-124 I H A K R V T I M P Kac D I (peptide)
chain: IHAKRVTIMPKDI
- peptide microarray binding signal ([1]; peptide region: H3 112-124, peptide modifications: H3K122ac, binder concentration: 50 nM): 0.002508 ± 1.9e-05
- peptide microarray binding signal ([1]; peptide region: H3 112-124, peptide modifications: H3K122ac, binder concentration: 500 nM): 0.00729 ± 0.0012
- peptide microarray binding signal ([2]; peptide region: H3 112-124, peptide modifications: H3K122ac, binder concentration: 10 nM): 0.00328 ± 0.00025
- peptide microarray binding signal ([2]; peptide region: H3 112-124, peptide modifications: H3K122ac, binder concentration: 100 nM): 0.00475 ± 0.0007
- peptide microarray binding signal [3, 13]: 0.00113 ± 0.00025
- peptide microarray binding signal [3, 14]: 0.00137 ± 0.00013
- peptide microarray binding signal [4, 13]: 0.000483 ± 2.4e-05
- peptide microarray binding signal [4, 14]: 0.000692 ± 7.3e-06

B6: H3 112-124 I H A K Rcit V T I M P K D I (peptide)
chain: IHAKRVTIMPKDI
- peptide microarray binding signal ([1]; peptide region: H3 112-124, peptide modifications: H3R116cit, binder concentration: 50 nM): 0.00583 ± 8.8e-05
- peptide microarray binding signal ([1]; peptide region: H3 112-124, peptide modifications: H3R116cit, binder concentration: 500 nM): 0.0207 ± 0.0059
- peptide microarray binding signal ([2]; peptide region: H3 112-124, peptide modifications: H3R116cit, binder concentration: 10 nM): 0.00895 ± 0.0012
- peptide microarray binding signal ([2]; peptide region: H3 112-124, peptide modifications: H3R116cit, binder concentration: 100 nM): 0.00992 ± 0.0023
- peptide microarray binding signal [3, 15]: 0.00451 ± 0.0016
- peptide microarray binding signal [3, 16]: 0.00359 ± 0.00055
- peptide microarray binding signal [4, 15]: 0.00177 ± 0.00034
- peptide microarray binding signal [4, 16]: 0.00179 ± 8.5e-05

B7: H4 1-13 S G R G Kac G G K G L G K G (peptide)
chain: SGRGKGGKGLGKG
- peptide microarray binding signal ([1]; peptide region: H4 1-13, peptide modifications: H4K5ac, binder concentration: 50 nM): 0.00201 ± 2.4e-05
- peptide microarray binding signal ([1]; peptide region: H4 1-13, peptide modifications: H4K5ac, binder concentration: 500 nM): 0.00524 ± 0.00032
- peptide microarray binding signal ([2]; peptide region: H4 1-13, peptide modifications: H4K5ac, binder concentration: 10 nM): 0.00197 ± 5.8e-05
- peptide microarray binding signal ([2]; peptide region: H4 1-13, peptide modifications: H4K5ac, binder concentration: 100 nM): 0.00659 ± 0.00054
- peptide microarray binding signal [3, 17]: 0.000585 ± 1.1e-05
- peptide microarray binding signal [3, 18]: 0.000571 ± 1.1e-05
- peptide microarray binding signal [4, 17]: 0.000302 ± 1.2e-05
- peptide microarray binding signal [4, 18]: 0.000404 ± 4.4e-06

B8: H4 1-13 S G Rme G K G G K G L G K G (peptide)
chain: SGRGKGGKGLGKG
- peptide microarray binding signal ([1]; peptide region: H4 1-13, peptide modifications: H4R3me1, binder concentration: 50 nM): 0.00483 ± 0.00013
- peptide microarray binding signal ([1]; peptide region: H4 1-13, peptide modifications: H4R3me1, binder concentration: 500 nM): 0.00838 ± 0.0007
- peptide microarray binding signal ([2]; peptide region: H4 1-13, peptide modifications: H4R3me1, binder concentration: 10 nM): 0.00477 ± 0.00017
- peptide microarray binding signal ([2]; peptide region: H4 1-13, peptide modifications: H4R3me1, binder concentration: 100 nM): 0.0127 ± 0.0019
- peptide microarray binding signal [3, 19]: 0.00125 ± 0.00022
- peptide microarray binding signal [3, 20]: 0.0012 ± 1.2e-05
- peptide microarray binding signal [4, 19]: 0.000544 ± 6.8e-05
- peptide microarray binding signal [4, 20]: 0.00115 ± 2e-05

B9: H4 1-13 Sph G R G Kac G G K G L G K G (peptide)
chain: SGRGKGGKGLGKG
- peptide microarray binding signal ([1]; peptide region: H4 1-13, peptide modifications: H4S1ph H4K5ac, binder concentration: 50 nM): 0.00348 ± 3.8e-05
- peptide microarray binding signal ([1]; peptide region: H4 1-13, peptide modifications: H4S1ph H4K5ac, binder concentration: 500 nM): 0.0117 ± 0.00091
- peptide microarray binding signal ([2]; peptide region: H4 1-13, peptide modifications: H4S1ph H4K5ac, binder concentration: 10 nM): 0.001373 ± 8.3e-06
- peptide microarray binding signal ([2]; peptide region: H4 1-13, peptide modifications: H4S1ph H4K5ac, binder concentration: 100 nM): 0.00269 ± 6.7e-05
- peptide microarray binding signal [3, 21]: 0.000208 ± 2.2e-06
- peptide microarray binding signal [3, 22]: 0.000856 ± 8.9e-06
- peptide microarray binding signal [4, 21]: 0.000362 ± 6.3e-06
- peptide microarray binding signal [4, 22]: 0.000692 ± 7.3e-06

B10: H3 112-124 I H A K Rme2a V T I M P K D I (peptide)
chain: IHAKRVTIMPKDI
- peptide microarray binding signal ([1]; peptide region: H3 112-124, peptide modifications: H3R116me2a, binder concentration: 50 nM): 0.00257 ± 3e-05
- peptide microarray binding signal ([1]; peptide region: H3 112-124, peptide modifications: H3R116me2a, binder concentration: 500 nM): 0.00719 ± 0.00024
- peptide microarray binding signal ([2]; peptide region: H3 112-124, peptide modifications: H3R116me2a, binder concentration: 10 nM): 0.00322 ± 3.5e-05
- peptide microarray binding signal ([2]; peptide region: H3 112-124, peptide modifications: H3R116me2a, binder concentration: 100 nM): 0.007583 ± 5.2e-05
- peptide microarray binding signal [3, 23]: 0.000396 ± 1.8e-05
- peptide microarray binding signal [3, 24]: 0.000514 ± 1.1e-05
- peptide microarray binding signal [4, 23]: 0.00154 ± 0.0003
- peptide microarray binding signal [4, 24]: 0.00098
